Bioassay records deposited in PubChem BioAssay by The Scripps Research Institute Molecular Screening Center.
PLC-gamma1 inh = PLC-gamma1 (human) inhibition, primary screen. hit rate 0.84% among 370,000. inhibition, % at 12.2 µM. P19174. purified PLC-gamma1, fluorogenic substrate, fluorescence; in the data active = inhibition above about 9.5%
PLCb3 inh = inhibitors of human phospholipase C beta3; AID 720704; inhibition, % at 12.2 µM; hit rate 0.18% among 370,000; Q01970; Purified PLC-beta3, fluorogenic substrate, fluorescence; in the data active = inhibition above about 11%;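 note: 0% = median of compound wells on plate and 100% = full blocker control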
ADAM17 inh = inhibitors of human ADAM17 | inhibition, % at 6.95 µM | hit rate 0.83% among 370,000 | AID 720648 | P78536 | recombinant ADAM17, EDANS/DABCYL FRET peptide cleavage;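 active = inhibition above the mean of compounds lying between control limits plus 3 SD, set per campaign, cut at about 8.5% in these data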;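 note: 0% = DMSO-only wells as the low control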
KLK7 zymogen act = proKLK7 (human) activation, primary screen | purified proKLK7, EDANS-DABCYL substrate fluorescence; 100% is mature enzyme control, 0% vehicle | activation, % at 7 µM | hit rate 0.9% among 370,000 | AID 652039;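 active = activation above the mean of all tested compounds plus 3 SD, computed per campaign excluding outliers beyond control limits, cut at about 13% in these data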
sPLA2-III inh = Inhibits HGIII-sPLA2 liposome hydrolysis, primary screen. hit rate 0.56% among 370,000. AID 743126. QFRET BODIPY PC-A2 liposome hydrolysis, fluorescence. inhibition, % at 12.2 µM;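 active = inhibition above mean plus 3 SD of compounds lying within the high and low control bounds, cut at about 19% in these data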;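 note: 0% = median of test compound wells and 100% = no enzyme DMSO wells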
ADAM10 inh = ADAM10 inhibition, QFRET primary screen | hit rate 0.62% among 370,000 | inhibition, % at 7 µM | AID 720582 | recombinant ADAM10, EDANS/DABCYL FRET peptide cleavage, 3 h;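 active = inhibition above a per-campaign cutoff equal to the mean of compounds falling between control-based bounds plus 3 SD, cut at about 20% in these data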;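 note: 0% = DMSO wells while the 100% control is not disclosed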
hGIII sPLA2 conf = human GIII-sPLA2 inhibition, confirmation; hit rate 34% among 2,000; recombinant hGIII-sPLA2, BODIPY PC-A2 QFRET fluorescence; shares compounds with sPLA2-III inh; inhibition, % at 12.2 µM;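 active = mean inhibition across triplicates above the hit cutoff set in the earlier primary screen, cut at about 19% in these data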;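 note: 0% = enzyme with DMSO and 100% = DMSO wells lacking enzyme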
535nm interf = optically interferes with 535nm fluorescence in sPLA2 counter-screen; shares compounds with sPLA2-III inh; BODIPY FL product fluorescence interference, QFRET; inhibition, % at 12.2 µM; hit rate 8.5% among 2,000;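 active = average inhibition above the solvent-only control mean plus 3 SD, cut at about 6% in these data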;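 note: 0% = DMSO with substrate plus product and 100% = DMSO with substrate alone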
535nm interf DR = 535nm optical interference dose response, HGIII-sPLA2 counter-screen | IC50, µM | 240 tested, under 10 active | shares compounds with sPLA2-III inh | BODIPY FL product fluorescence interference, cell-free | AID 743455;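 active = IC50 at or below 10 µM; inactive = IC50 above 10 µM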
* = called active by the depositor; i = inactive; · = no result given. This is a sample that favours compounds with a hit; in the whole collection about 3.4% have one here.

SMILES	PLC-gamma1 inh	PLCb3 inh	ADAM17 inh	KLK7 zymogen act	sPLA2-III inh	ADAM10 inh	hGIII sPLA2 conf	535nm interf	others
COc1ccc(C2CC(=O)Nc3cc(OC)c(OC)cc32)cc1 (centres undefined)	4.4	1.5	-0.9	-0.7	20.9*	-13.7	1.3	-4.1
CCOC(=O)CNC(=O)CN1CCCN(S(=O)(=O)c2ccc(Br)s2)CC1	1.8	2.5	0.8	0.5	-5.7	1.1	·	·
Oc1ccccc1/C=N/n1c(COc2ccccc2)n[nH]c1=S	-3.3	-10.3	-7.2	-1.0	23.7*	-14.0	16.1	2.1
CCc1ccc(C(=O)NCc2ccc(Cl)cc2)cc1	1.5	5.7	-2.9	-0.2	20.5*	-2.7	6.6	-6.5
CCCCn1c(NC(=O)c2ccco2)c(S(=O)(=O)c2ccc(C)cc2)c2nc3ccccc3nc21	-369.0	-491.6	-313.2	-1.7	-39.2	i	·	·
S=c1[nH]cc(Cc2ccccc2)s1	0.9	3.7	3.1	-0.1	38.1*	0.2	27.1*	-2.3
COc1cc(C=NCC2OCCc3ccccc32)cc(OC)c1 (centres undefined)	1.5	-1.9	-3.6	-1.0	20.2*	-10.7	0.1	-3.8
COC(=O)C1=C(C)N(Cc2ccccc2C(F)(F)F)C(=NCc2ccc(OC)cc2)NC1c1cccc(F)c1 (centres undefined)	0.4	0.9	-2.6	0.7	-5.0	-2.1	·	·
COc1ccc2c(c1)OC[C@H]1[C@H]2N2C(=O)c3cc(OC)ccc3NC(=O)[C@@]2(C)[C@H]1c1ccccc1	-3.0	-6.5	8.3	-2.5	37.3*	15.1	27.2*	-18.6
COC(=O)c1ccc(NC(=S)NC(=O)c2cccnc2)cc1	0.2	-7.3	-2.6	0.1	21.3*	-1.3	13.4	-4.3
CC1(C)Oc2ccc(C#N)cc2[C@@H](N2CCCC2=O)[C@@H]1O	0.5	0.5	-2.8	-0.5	21.1*	-11.7	-2.7	-1.2
CCn1c(-c2csc3ccccc23)n[nH]c1=S	-4.0	-5.0	-6.2	-0.3	24.0*	0.4	22.4*	1.1
CC(NC(=O)C(C(=O)c1cccc([N+](=O)[O-])c1)n1cc(Cl)ccc1=O)c1ccccc1 (centres undefined)	-0.7	-3.7	-10.6	-0.1	24.5*	-9.3	-5.7	-5.6
COc1ccc(OC)c(NC(=S)NCc2ccccc2OC)c1	-2.0	-0.5	-4.6	1.0	8.3	-4.2	·	·
CCN(CC)C(=O)/C=C/c1ccccc1	4.0	1.0	-3.1	-0.6	19.8*	-1.2	-2.5	-3.8
CCOCCCNC(=O)C1(O)c2ccccc2NC(=O)N1c1ccc(Cl)c(Cl)c1 (centres undefined)	0.6	1.4	-4.1	-0.4	-0.2	-1.8	·	·
O=C(Nc1ccc(C(F)(F)F)cc1)C1(c2ccccc2)CC1	2.0	-2.2	-4.6	0.8	25.4*	-13.1	4.2	-10.9
COc1cc(CNc2ncnc3c2ncn3[C@H]2CN(Cc3cccc(C(F)(F)F)c3)C[C@@H](COC(C)=O)O2)cc(OC)c1OC	-0.4	0.9	5.5	-0.8	-23.9	10.4	·	·
NC(c1csc(Nc2cc(Oc3ccccc3)ncn2)n1)c1ccccc1Cl (centres undefined)	-0.2	-15.2	2.0	-0.4	21.2*	-7.3	13.0	-2.7
CCc1c(-c2cccc(Br)c2)ncn1CCc1ccccc1OC	0.1	0.8	2.8	0.7	-10.1	8.8	·	·
CCOc1ccc(OCC)c(NC(=O)CCCN2C(=S)NC(C)(C)CC2C)c1 (centres undefined)	2.5	2.4	-1.2	-0.1	24.9*	6.6	23.7*	-12.7
S=C(Nc1ccc(Cl)cc1)c1nc2ccccc2[nH]1	6.5	7.6	2.8	0.6	30.2*	9.6	35.7*	1.6	535nm interf DR=>122
COc1ccccc1NC(=S)NNC(=O)c1nn(C)c(C)c1Cl	-2.1	-2.1	-2.8	-0.6	33.8*	7.8	45.6*	1.2	535nm interf DR=>122
Cc1noc(C)c1S(=O)(=O)N1CCCc2nc(-c3ccc(Br)cc3)ccc21	-1.6	-5.1	-6.0	-0.4	9.7	-18.4	·	·
CN(CCO)C(=O)c1nc[nH]c1C(=O)N1CCN(c2ccccc2)CC1	0.1	3.2	0.2	-0.3	0.9	-12.5	·	·
SMILES	PLC-gamma1 inh	PLCb3 inh	ADAM17 inh	KLK7 zymogen act	sPLA2-III inh	ADAM10 inh	hGIII sPLA2 conf	535nm interf	others
COC(=O)c1cnc(Nc2nc(C(N)Cc3ccc(Cl)cc3)cs2)nc1C(F)(F)F (centres undefined)	4.8	-1.2	0.6	0.1	27.0*	-1.1	7.6	-5.4
C=CCN1C=C(C(=O)OCC)C(=O)CC1	-0.4	-2.9	-5.6	0.3	7.5	-17.0	·	·
COc1ccccc1NC(=O)c1ccc(SCC(=O)NCc2ccccc2Cl)c([N+](=O)[O-])c1	2.8	1.5	-5.8	-1.2	21.0*	4.2	7.6	-2.2
COc1ccccc1-c1nnc(SCC(=O)NC2CCS(=O)(=O)C2)n1CCc1ccccc1 (centres undefined)	2.2	2.4	1.8	-0.3	-2.4	3.7	·	·
O=C1NC[C@H](CCCCN2CCN(CCc3ccccc3)C(=O)C2=O)N(Cc2ccccc2)C1=O	1.9	1.6	-4.2	0.3	5.7	-6.1	·	·
CCN(CC)C(=O)/C(=C/c1ccc2c(c1)OCO2)NC(=O)c1ccc(Br)cc1	-4.5	-7.0	1.8	-0.4	20.4*	-12.2	3.7	-15.0
Cc1ccc2nc(-c3ccco3)c(Cc3ccsc3)n2c1	-30.5	-40.6	-18.3	0.1	3.9	-69.7	·	·
CCOC(=O)C1CSCCS(=O)(=O)N1Cc1ccccc1F (centres undefined)	2.2	-0.6	-2.6	0.1	14.2	-4.0	·	·
CCOC(=O)C1CCN(C(=O)C(C)Sc2nnc3ccccn23)CC1 (centres undefined)	-18.4	-23.2	-29.8	-7.6	-4.6	-107.2	·	·
CCCCn1c(C23CC4CC(CC(C4)C2)C3)n[nH]c1=S	3.8	-8.2	0.8	0.3	25.1*	-4.3	43.9*	3.6	535nm interf DR=>122
COc1ccccc1NC(=S)NNC(=O)c1nn(C)cc1Cl	-3.2	1.1	-3.0	-0.5	30.8*	10.2	38.4*	2.6	535nm interf DR=>122
COc1ccc(C2Nc3ccccc3C(=O)N2c2ccc(F)cc2)cc1CSc1ccccn1 (centres undefined)	-16.8	-25.2	-14.8	-2.0	20.1*	-38.6	11.6	-7.0
CCC(=O)Nc1ccc(C(=O)NCc2ccccn2)cc1	3.5	-1.4	-4.0	-0.1	20.3*	-13.2	-1.3	-1.9
CN1CCN(c2nc(-c3ccccc3)cc(C(F)(F)F)n2)CC1	-6.7	-8.0	-10.3	0.7	-2.3	-26.8	·	·
Cn1cc(C2(C)CCOc3ccccc32)c2ccccc21 (centres undefined)	-2.7	-4.2	-3.8	-0.7	1.4	-17.2	·	·
